Data reported in PubChem BioAssay (NCI).
About 79,000 compounds went through this panel and 15% of them were active in at least one assay; those are over-represented in the sample as a whole. Activity calls are given as the source filed them. No stated cut-off is given here; in the data, active means growth inhibition above about 70%; inactive means the rest. Where a SMILES comes first, the peptide text is derived from it. [ ]: non-standard residue; d: D form. ξ: configuration not given here. ξA = CC(N)C(=O)O

Assay: NCI Yeast Anticancer Drug Screen. Data for the sgs1 mgt1 strain (AID 161);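 further: 0% = growth of cultures given vehicle only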
Details: S. cerevisiae sgs1 mgt1 strain, at 50.0 µM, hits give high values
Experimental: Growth inhibition of yeast strains with defined genetic alterations is measured as a screen for potential anti-cancer activity. Selected strains with alterations in DNA damage repair or cell cycle control were exposed to compounds and growth inhibition was measured relative to vehicle treated controls. The strain used in this assay is sgs1 mgt1

Row | Compound | growth inhibition
1 | CCOC(=O)c1cn(CC)c2cc3c(cc2c1=O)SCS3 | -16.6% (inactive)
2 | CC1=Nc2c(C)noc2CC(c2ccccc2O)C1 (stereo not given) | -2.05% (inactive)
3 | CC1=N/C(=C\c2ccc(N)cc2)C(=O)N1Nc1nnc(NN2C(=O)/C(=C/c3ccc(N)cc3)N=C2C)c2ccccc12 | 1.2% (inactive)
4 | O=C(Nc1ccccc1SC(/C=C/NNC1=NC(c2ccccc2)C(c2ccccc2)=NN1)c1ccccc1)c1ccc(Cl)cc1Cl (stereo not given) | -22.8% (inactive)
5 | Clc1ccc2c(NCCCCN=Cc3ccccc3)ccnc2c1 | -14% (inactive)
6 | CN(C)CC1CCCCCCCCCC(CN(C)C)C1=O (stereo not given) | -11.3% (inactive)
7 | [O-][n+]1cc(N=Nc2ccc(Cl)cc2)nn1-c1ccc(Cl)cc1 | -8.5% (inactive)
8 | CNC(=S)NNC1=NCCCCN1 | -16.1% (inactive)
9 | C=CCNC(=S)N/C=C(\C#N)c1nc2ccccc2s1 | -15% (inactive)
10 | COc1cc(C2C(C(=O)O)=C(COC(C)=O)Oc3cc4c(cc32)OCO4)cc(OC)c1OC (stereo not given) | -25.4% (inactive)
11 | CCCCC(=CC(C)(C)C)CCCC | -7.7% (inactive)
12 | COc1ccc(N2C(=O)C3CC(c4ccc(Br)cc4)c4c([nH]c5ccccc45)C3C2=O)cc1 (stereo not given) | 5.55% (inactive)
13 | COc1cc(CNc2ccc3nc4n(c(=O)c3c2)CCCCC4)cc(OC)c1OC | 7.3% (inactive)
14 | COC(=O)c1cc(-c2ccc(F)cc2)[nH]c(=O)c1C#N | 15.3% (inactive)
15 | CC1CC(NC(=O)/C=C/C(=O)O)CC(C)(C)C1 (stereo not given) | 9% (inactive)
16 | NNC(=O)C1CC1 | -5.65% (inactive)
17 | Cc1ccc2c(c1)[nH]c(=S)n2C=C(C#N)C#N | -1.1% (inactive)
18 | CC(=O)OC1C(COS(=O)(=O)c2ccc(C)cc2)OCOC(COS(=O)(=O)c2ccc(C)cc2)C1OC(C)=O (stereo not given) | -0.55% (inactive)
19 | S=C(CC(=S)N1CCOCC1)N1CCOCC1 | -10.5% (inactive)
20 | Cc1c2oc3c(C)ccc(C(=O)NCCc4ccco4)c3nc-2c(C(=O)NCCc2ccco2)c(N)c1=O | 12.8% (inactive)

Row | Compound | growth inhibition
21 | CC(=O)OC[C@@]12CC[C@H]3C(C)(C)CCC[C@]3(C)[C@H]1C[C@@H](C1=CC(=O)O[C@H]1O)O2 | 91.5% (active)
22 | COc1cc2c(c(OC)c1OC)-c1ccc(OC)c(=O)cc1[C@@H](NC(=O)c1ccccc1)CC2 | 18.7% (inactive)
23 | CCC1CN2N=Cc3ccccc3C2=N1 (stereo not given) | -5% (inactive)
24 | Cn1c(=O)c2c(ncn2CCSCC2=NS(=O)(=O)c3cc(S(N)(=O)=O)c(C(F)(F)F)cc3N2)n(C)c1=O | -6.5% (inactive)
25 | CC1=CCC(CC=O)C1(C)C (stereo not given) | -6.3% (inactive)
26 | COC1OC(C)CC(O)C1O (stereo not given) | 14.7% (inactive)
27 | CC(=O)NCCC1CN(C(=O)/C=C/I)c2ccccc21 (stereo not given) | 4.55% (inactive)
28 | NNc1ccc([N+](=O)[O-])c2[nH][nH]c(=O)c12 | 27.1% (inactive)
29 | Cc1cccc(I)c1 | -4.95% (inactive)
30 | O=C1OC(Oc2ccccc2OC2OC(=O)c3ccccc32)c2ccccc21 (stereo not given) | 0.4% (inactive)
31 | CC(NC(=O)CNC(=O)CNC(=O)CNC(=O)CN)C(=O)O (stereo not given) (H-GGGG[ξA]-OH) | -8.55% (inactive)
32 | COC12CC3C4CCC5CC(O)CCC5(C)C4CCC3(C)C1C(C)C1(CCC(C)CO1)O2 (stereo not given) | 13.1% (inactive)
33 | CCCC1(C(=O)O)NC(=O)NC1=O (stereo not given) | -14.7% (inactive)
34 | CSC1=Nc2ccccc2N(C)c2c1c(-c1ccccc1)nn2C | 28.8% (inactive)
35 | O=NC(C[N+](=O)[O-])c1ccccc1 (stereo not given) | 2.7% (inactive)
36 | O=c1ccnc2c1ccc1[nH]cccc12 | -13.9% (inactive)
37 | COC(CNCCO)c1ccccc1 (stereo not given) | -0.45% (inactive)
38 | CC(=O)/C=C(\O)c1c(C)[nH]c2ccccc12 | -3.95% (inactive)
39 | Cc1nc(N)sc1C(=O)/C=C/c1ccc([N+](=O)[O-])cc1 | -15.7% (inactive)
40 | CC(=O)OCC1OC(n2c(C)cc(C)c(C#N)c2=S)C(OC(C)=O)C(OC(C)=O)C1OC(C)=O (stereo not given) | -5.35% (inactive)
